Source: PubChem BioAssay
Shown are actives, neighbours in structure and some others; about 3.1% of the full set was active somewhere.
Autofluor counter: counter-screen for toxin protease inhibitors: compound fluorescence | fluorescence intensity (test concentration not listed) | AID 624483 | compound autofluorescence counterscreen, microsphere flow cytometry; active compounds read high | 360,000 tested, 3.1% active; in the data active = fluorescence intensity above about 16000; inconclusive = no clear call, values can overlap the other calls
BoNT-A LC inh2: inhibitors of Botulinum neurotoxin A light chain protease; 360,000 tested, 0.17% active; AID 588499; inhibition, % at 10 µM; multiplex microsphere protease substrate cleavage, flow cytometry; note: plate controls were buffer without enzyme for full effect and enzyme alone for no effect
BoNT-F LC inh: inhibitors of Botulinum neurotoxin F light chain protease; inhibition, % at 10 µM; 360,000 tested, 0.22% active; Multiplex microsphere protease cleavage assay, flow cytometry; in the data active = inhibition above about 35%, passing the limit was not always enough; inconclusive = no clear call, values can overlap the other calls; note: plate controls were buffer without enzyme for full effect and enzyme alone for no effect
PriA SSB inh: blocks PriA binding to SSB C-terminal tail; inhibition, % at 33 µM; AID 1272365; 430,000 tested, 0.6% active; AlphaScreen SSBct-PriA binding, biotinylated peptide; in the data active = inhibition mostly above about 37%, no sharp cut-off; inactive = mostly below about 20%;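 note: plate controls were negative control peptide for no effect and reference peptide for full effect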
Anthrax LF prot: anthrax lethal factor protease inhibition. 360,000 tested, 0.12% active. inhibition, % at 10 µM. multiplex microsphere protease cleavage assay, LF. AID 588501; note: plate controls were buffer without enzyme for full effect and enzyme alone for no effect
Target sequence (P15917 whole entry, looked up): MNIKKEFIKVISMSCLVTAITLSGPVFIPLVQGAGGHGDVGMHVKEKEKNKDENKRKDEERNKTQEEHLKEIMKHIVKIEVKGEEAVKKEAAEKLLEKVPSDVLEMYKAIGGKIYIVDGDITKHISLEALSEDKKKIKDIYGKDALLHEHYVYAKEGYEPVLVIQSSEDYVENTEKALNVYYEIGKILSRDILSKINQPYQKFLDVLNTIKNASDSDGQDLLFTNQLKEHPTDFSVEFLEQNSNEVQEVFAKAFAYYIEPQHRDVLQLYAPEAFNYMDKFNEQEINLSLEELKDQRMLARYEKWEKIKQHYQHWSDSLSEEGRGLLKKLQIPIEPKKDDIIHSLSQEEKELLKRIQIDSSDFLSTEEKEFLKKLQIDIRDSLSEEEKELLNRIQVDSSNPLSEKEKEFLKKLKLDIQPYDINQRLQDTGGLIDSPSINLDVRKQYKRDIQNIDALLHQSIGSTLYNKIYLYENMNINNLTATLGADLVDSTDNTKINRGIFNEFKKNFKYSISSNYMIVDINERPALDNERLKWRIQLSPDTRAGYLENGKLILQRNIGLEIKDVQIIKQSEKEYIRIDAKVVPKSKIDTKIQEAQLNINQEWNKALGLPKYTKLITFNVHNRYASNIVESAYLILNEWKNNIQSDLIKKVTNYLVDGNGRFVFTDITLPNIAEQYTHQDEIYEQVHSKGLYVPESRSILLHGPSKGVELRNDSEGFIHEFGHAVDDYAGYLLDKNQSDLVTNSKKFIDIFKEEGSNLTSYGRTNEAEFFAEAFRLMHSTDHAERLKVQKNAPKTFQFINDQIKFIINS
* = called active by the depositor; u = inconclusive; x = no result shown. Cut-off read from the data, not from the text of the source, unless noted: active = inhibition above about 30%; inconclusive = no clear call, values can overlap the other calls; inactive = below that.

SMILES	Autofluor counter	BoNT-A LC inh2	BoNT-F LC inh	PriA SSB inh	Anthrax LF prot
OCc1nc2cc(Cl)c(Cl)cc2[nH]1	x	x	x	-25.0	x
Cc1nc2ccccc2n1CC1CCN(CC(=O)Nc2ccc(OC(F)(F)F)cc2)CC1	x	x	x	-18.0	x
CCOc1ccc(-c2csc(Nc3cc(C)ccn3)n2)cc1	x	x	x	-6.0	x
O=[N+]([O-])c1ccc(/C=N/n2c(COc3ccccc3)n[nH]c2=S)cc1	5892	-0.5	-7.2	x	-1.8
O=C(NCC(c1ccco1)S(=O)(=O)c1ccc(F)cc1)c1cccs1 (configuration not stated)	x	x	x	5.0	x
COc1cccc(C2NC(=O)NC(C)=C2C(=O)Nc2ccc(C)cc2)c1OC (configuration not stated)	9014	-1.6	-20.6	-2.3	-14.1
Cc1cc(C)c(C)c(OCCCCn2cnc3ccccc3c2=O)c1	23324*	0.1	-0.9	-25.8	-3.2
Cn1nc(CNC(=O)c2ccccc2Cl)cc1C1CC1	x	x	x	-2.0	x
O=S(=O)(NCc1ccnc(N2CCOCC2)n1)c1ccc2c(c1)OCCO2	x	x	x	-14.0	x
COc1ccc2c(c1)C=C(C=O)CO2	x	x	x	-9.0	x
CCOc1ccc(NC(=O)CC(NCc2ccccn2)C(=O)O)cc1 (configuration not stated)	2478	-2.9	-16.3	96.0*	-3.3
O=C(c1cnn2c1OCCC2)N1CCN(C/C=C/c2ccccc2)CC1	x	x	x	-21.0	x
COc1ccccc1N1CCN(C(=O)c2ccc(CS(=O)(=O)c3ccccc3OC)o2)CC1	16680*	-0.9	-4.1	-7.8	-0.9
Cn1cc(C(=O)NCC2CCN(C(=O)c3cc4ccccc4o3)CC2)nn1	x	x	x	3.0	x
CCCNC(=O)CCn1nc(-c2ccc(C)cc2)c2ccccc2c1=O	3718	0.5	13.4	1.9	5.9
CCOc1cc(S(=O)(=O)NCCc2ccc(OC)c(OC)c2)c(OCC)cc1-n1cnnn1	10269	-0.1	-2.7	13.2	1.8
CCCC(=O)Nc1ccc2oc(-c3ccncc3)nc2c1	16375*	-0.1	-1.0	2.9	-1.6
Cc1cc(Nc2ccc(NC(=O)Cc3c[nH]c4ccccc34)cc2)nc(N2CCCC2)n1	x	x	x	45.0*	x
CCCCOc1ccc(C(=O)NCc2nnc(SCC(=O)Nc3nnc(C)s3)n2-c2cccc(C(F)(F)F)c2)cc1	x	x	x	3.0	x
CCOC(=O)C1CCN(C(=O)Cn2cnc(-c3ccc(OC)cc3)cc2=O)CC1	x	x	x	-6.0	x
COc1ccccc1N1CCN(C(=O)C(Cc2ccccc2)NC(=O)C2CCCCC2)CC1 (configuration not stated)	25307*	-4.1	-6.1	-1.3	-1.6
O=C1NC(=O)N(Cc2ccccc2Cl)C(=O)/C1=C/N1CCOCC1	23148*	0.5	-2.6	1.3	-0.8
CCc1ccc([C@@H]2C[C@H]3CN(Cc4ccccc4OC)C(=O)[C@]34CCCN24)cc1	24775*	-6.6	33.9	1.4	7.2
Cc1ccc(OCCCC(=O)Nc2cc(Cl)ccc2-n2cncn2)cc1	u	-6.2	-5.3	-2.7	u
Nc1nnc(SCc2ccc(F)cc2Cl)s1	21708*	6.7	6.6	5.2	1.9
SMILES	Autofluor counter	BoNT-A LC inh2	BoNT-F LC inh	PriA SSB inh	Anthrax LF prot
CC(=O)Nc1cccc(OCC(=O)Nc2ccccc2)c1	7096	0.2	-2.8	-10.0	-14.0
CC1(C)CC(=O)C=C(NNC(=O)c2ccccc2O)C1	16377*	-1.0	-1.4	6.2	-3.9
COC(=O)C1CCN(C(=O)c2ccc(NC(C)=O)cc2)CC1	22006*	-2.7	-4.3	-5.3	-0.9
CCOc1ccc(/C=C/C(=O)c2oc3ccc(F)cc3c2C)cc1OC	x	x	x	-7.0	x
CC(C)OCCCNS(=O)(=O)c1ccc2c(c1)oc(=O)n2C	5787	-0.2	0.1	-3.2	4.8
Cc1cc(=O)n2c(-c3ccc(NC(=O)NCc4ccccc4)cc3)csc2n1	x	x	x	-7.0	x
NC(=NOC(=O)c1ccco1)c1ccc(Cl)cc1	x	x	x	-22.6	x
CC(=NNC(=O)c1cccc(Br)c1)C1CC2CCC1C2 (configuration not stated)	x	x	x	5.8	x
CCCOc1ccc(OCCNC2CCCC2)cc1	20118*	0.5	0.0	-2.9	-0.5
O=C(NCc1cccs1)C(=O)NCC(O)c1ccc2c(c1)CCO2 (configuration not stated)	x	x	x	-19.0	x
COc1ccc(C2N(S(=O)(=O)c3ccccc3)CCN2S(=O)(=O)c2ccc(C)cc2)cc1 (configuration not stated)	17266*	14.4	13.8	-3.8	-18.9
Cc1ccc(C(=O)Nc2ccc(S(=O)(=O)N3CCc4ccccc43)cc2)o1	23775*	u	-2.8	-2.9	-7.2
Cc1ccc(Cn2nnc3c(=O)[nH]c(C4CCCN(S(=O)(=O)c5ccccc5)C4)nc32)cc1 (configuration not stated)	4287	-0.1	4.8	-5.8	-0.9
CCCc1ccc(C2C3=C(CC(C)(C)CC3=O)NC3=C2C(=O)c2ccccc23)cc1 (configuration not stated)	11194	-1.0	-35.1	47.1*	-11.2
COc1cc(CO)cc(Br)c1OCC(=O)N1CCCCC1	21247*	3.0	4.1	-8.2	-3.8
O=C1C(SCCO)=C(SCCO)C(=O)c2ccccc21	5735	-0.3	-1.4	101.3*	-5.0
CCn1c(CSc2ccccc2)nc2ccccc21	x	x	x	-30.0	x
CCCS(=O)(=O)Nc1cc(C(F)(F)F)ccc1OCCOC	24565*	-0.9	0.8	-3.2	0.0
O=C(NCc1ccc2[nH]c3c(c2c1)CCCC3)Nc1cccc(Cl)c1	x	x	x	12.0	x
N#CC/C(N)=N/Nc1nc2ccccc2nc1Cc1ccccc1	2387	1.9	-50.2	x	30.9*
CCCCc1ccc(NC(=S)NCc2cccc(OC)c2)cc1	2054	0.0	-5.5	-46.3	-1.2
O=C(Nc1cnc(N2CCOCC2)nc1)c1ccc(C(F)(F)F)cc1	x	x	x	8.0	x
CCOc1cc(NS(=O)(=O)c2ccc(OC)cc2)c(OCC)cc1NC(=O)c1ccco1	22748*	-0.5	-1.9	-9.5	-2.5
OCCNc1nc2ccc(Cl)cc2[nH]1	22121*	4.2	4.1	-13.2	-0.5
COc1ccccc1-n1ncc2c(C(C)C)nnc(SCC(=O)NC(C)C)c21	x	x	x	-16.0	x
SMILES	Autofluor counter	BoNT-A LC inh2	BoNT-F LC inh	PriA SSB inh	Anthrax LF prot
Cc1sc2nc3c4ccccc4c(NCc4ccco4)nn3c(=O)c2c1C	3287	6.2	2.5	-0.9	11.5
CC(C)(C)OC(=O)NCCc1nnc(SCC(=O)Nc2cccc(Cl)c2)o1	22287*	2.9	2.7	6.7	-0.7
CCc1noc(C)c1C(=O)N1CCCC1	16196*	u	-0.3	-23.5	-0.9
COc1ccccc1NC(=O)c1ccc(NC(=O)CN2CCCCC2)cc1	3564	1.3	5.4	-6.3	2.1
N#CC1=C(N)Oc2n[nH]c(-c3ccccc3)c2C1c1cccc(OC(=O)N2CCOCC2)c1 (configuration not stated)	16755*	-2.4	-6.1	-5.0	-4.0
CC1CCN(C(=O)CSc2ccc(-c3ccc(F)cc3)nn2)CC1	23070*	1.2	1.1	x	-1.1
O=S(=O)(O)c1ccc(O)c2ncccc12	x	x	x	99.0*	x
c1ccc2c(-c3cc(C4CCNCC4)[nH]n3)cccc2c1	4779	-0.2	0.3	39.0*	-8.5
N#C/C(C(=O)N1CCOCC1)=C1\Nc2ccccc2S1	20837*	-0.1	1.0	x	-1.4
O=C(NCc1ccc(C(O)c2ccco2)s1)C(=O)Nc1ccc(OC(F)(F)F)cc1 (configuration not stated)	x	x	x	13.0	x
